Data as given in the supplement of paper PMC8728848.
Only a selection was taken, and the strongest signals are over-represented in it overall.

Columns and labels:
Test in all cases: glycan array binding signal (z-score within array); higher = stronger binding
Settings in all cases: glycan notation: IUPAC condensed, linker removed
[1] = biological target: Fuc(a1-2)Gal(b1-3)GlcNAc(b1-3)[Fuc(a1-2)Gal(b1-3)GlcNAc(b1-6)]GalNAc
Method in brief: (§1)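 The Consortium for Functional Glycomics database supplied 3228 glycan arrays, of which those lacking an available protein sequence were dropped. The binding signal, a within-array Z-score, was averaged across arrays of the same protein sequence and across linkers. Negative scores can be read as non-binding.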

[2] = biological target: Fuc(a1-2)Gal(b1-3)GlcNAc(b1-3)[Neu5Ac(a2-6)Gal(b1-4)GlcNAc(b1-6)]Gal(b1-4)Glc
Method in brief: as §1

[3] = biological target: Fuc(a1-2)[Gal(a1-3)]Gal(b1-4)GlcNAc
Method in brief: as §1

[4] = biological target: Fuc(a1-2)[Gal(a1-3)]Gal(b1-4)GlcNAc(b1-2)Man
Method in brief: as §1

[5] = biological target: Fuc(a1-3)[Gal(b1-4)]GlcNAc(b1-2)Man
Method in brief: as §1

Gal(a1-3)Gal(b1-3)GlcNAc = biological target: Gal(a1-3)Gal(b1-3)GlcNAc
Method in brief: as §1

[6] = biological target: Gal(a1-3)Gal(b1-4)GlcNAc(b1-2)Man(a1-3)[Gal(a1-3)Gal(b1-4)GlcNAc(b1-2)Man(a1-6)]Man(b1-4)GlcNAc(b1-4)GlcNAc
Method in brief: as §1

[7] = biological target: Gal(a1-3)Gal(b1-4)[Fuc(a1-3)]GlcNAc(b1-2)Man(a1-3)[Gal(a1-3)Gal(b1-4)[Fuc(a1-3)]GlcNAc(b1-2)Man(a1-6)]Man(b1-4)GlcNAc(b1-4)GlcNAc
Method in brief: as §1

Gal(a1-6)Glc = biological target: Gal(a1-6)Glc
Method in brief: as §1

[8] = biological target: Gal(b1-3)GalNAc(b1-3)Gal(a1-4)Gal(b1-4)Glc
Method in brief: as §1

[9] = biological target: Gal(b1-3)GlcNAc(b1-3)Gal(b1-3)GlcNAc
Method in brief: as §1

[10] = biological target: Gal(b1-3)GlcNAc(b1-6)GalNAc
Method in brief: as §1

[11] = biological target: Gal(b1-3)GlcNAc(b1-6)[Gal(b1-3)]GalNAc
Method in brief: as §1

[12] = biological target: Gal(b1-4)GlcNAc(b1-2)Man(a1-3)[Gal(b1-4)GlcNAc(b1-2)Man(a1-6)]Man(b1-4)GlcNAc(b1-4)GlcNAc
Method in brief: as §1

[13] = biological target: Gal(b1-4)GlcNAc(b1-2)Man(a1-3)[Gal(b1-4)GlcNAc(b1-2)Man(a1-6)][Gal(b1-4)GlcNAc(b1-4)]Man(b1-4)GlcNAc(b1-4)[Fuc(a1-6)]GlcNAc
Method in brief: as §1

[14] = biological target: Gal(b1-4)GlcNAc(b1-2)Man(a1-3)[Man(a1-6)]Man(b1-4)GlcNAc(b1-4)GlcNAc
Method in brief: as §1

[15] = biological target: Gal(b1-4)GlcNAc(b1-2)Man(a1-6)[Man(a1-3)]Man(b1-4)GlcNAc(b1-4)GlcNAc
Method in brief: as §1

[16] = biological target: Gal(b1-4)GlcNAc(b1-2)[Gal(b1-4)GlcNAc(b1-6)]Man(a1-6)[GlcNAc(b1-4)][Gal(b1-4)GlcNAc(b1-2)[Gal(b1-4)GlcNAc(b1-4)]Man(a1-3)]Man(b1-4)GlcNAc(b1-4)[Fuc(a1-6)]GlcNAc
Method in brief: as §1

[17] = biological target: Gal(b1-4)GlcNAc(b1-3)Gal(b1-4)GlcNAc(b1-2)Man(a1-3)[Gal(b1-4)GlcNAc(b1-3)Gal(b1-4)GlcNAc(b1-2)Man(a1-6)]Man(b1-4)GlcNAc(b1-4)GlcNAc
Method in brief: as §1

[18] = biological target: Gal(b1-4)GlcNAc(b1-3)Gal(b1-4)GlcNAc(b1-2)[Gal(b1-4)GlcNAc(b1-3)Gal(b1-4)GlcNAc(b1-6)]Man(a1-6)[Gal(b1-4)GlcNAc(b1-3)Gal(b1-4)GlcNAc(b1-2)Man(a1-3)]Man(b1-4)GlcNAc(b1-4)GlcNAc
Method in brief: as §1

[19] = biological target: Gal(b1-4)GlcNAc(b1-3)Gal(b1-4)[Fuc(a1-3)]GlcNAc(b1-3)Gal(b1-4)[Fuc(a1-3)]GlcNAc
Method in brief: as §1

[20] = biological target: Gal(b1-4)GlcNAc(b1-3)[Gal(b1-4)GlcNAc(b1-6)]GalNAc
Method in brief: as §1

[21] = biological target: Gal(b1-4)GlcNAc(b1-6)[Gal(b1-4)GlcNAc(b1-3)]GalNAc
Method in brief: as §1

GalNAc(b1-3)GalNAc = biological target: GalNAc(b1-3)GalNAc
Method in brief: as §1

GalNAc(b1-4)Gal(b1-4)Glc = biological target: GalNAc(b1-4)Gal(b1-4)Glc
Method in brief: as §1

[22] = biological target: Glc(a1-4)Glc(a1-4)Glc(a1-4)Glc
Method in brief: as §1

Glc(b1-4)Glc = biological target: Glc(b1-4)Glc
Method in brief: as §1

GlcA(b1-3)Gal = biological target: GlcA(b1-3)Gal
Method in brief: as §1

[23] = biological target: GlcNAc(a1-4)Gal(b1-3)GlcNAc
Method in brief: as §1

[24] = biological target: GlcNAc(b1-2)[GlcNAc(b1-4)]Man(a1-3)[GlcNAc(b1-2)Man(a1-6)]Man(b1-4)GlcNAc(b1-4)GlcNAc
Method in brief: as §1

[25] = biological target: GlcNAc(b1-3)[GlcNAc(b1-6)]GalNAc
Method in brief: as §1

[26] = biological target: GlcNAc(b1-4)GlcNAc(b1-4)GlcNAc
Method in brief: as §1

[27] = biological target: GlcNAc(b1-4)[GlcNAc(b1-6)]GalNAc
Method in brief: as §1

[28] = biological target: Man(a1-2)Man(a1-2)Man(a1-3)Man
Method in brief: as §1

[29] = biological target: Man(a1-2)Man(a1-3)[Man(a1-2)Man(a1-6)]Man(a1-6)[Man(a1-2)Man(a1-2)Man(a1-3)]Man(b1-4)GlcNAc(b1-4)GlcNAc
Method in brief: as §1

[30] = biological target: Man(a1-2)Man(a1-3)[Man(a1-6)]Man(a1-6)[Man(a1-2)Man(a1-3)]Man(b1-4)GlcNAc(b1-4)GlcNAc
Method in brief: as §1

[31] = biological target: Man(a1-2)Man(a1-6)[Man(a1-3)]Man(a1-6)[Man(a1-2)Man(a1-2)Man(a1-3)]Man(b1-4)GlcNAc(b1-4)GlcNAc
Method in brief: as §1

Man(a1-3)[Man(a1-6)]Man = biological target: Man(a1-3)[Man(a1-6)]Man
Method in brief: as §1

[32] = biological target: Man(a1-3)[Man(a1-6)]Man(a1-6)[Man(a1-2)Man(a1-3)]Man(b1-4)GlcNAc(b1-4)GlcNAc
Method in brief: as §1

[33] = biological target: Man(a1-3)[Man(a1-6)]Man(a1-6)[Man(a1-3)]Man
Method in brief: as §1

[34] = biological target: Man(a1-3)[Man(a1-6)]Man(a1-6)[Man(a1-3)]Man(b1-4)GlcNAc(b1-4)GlcNAc
Method in brief: as §1

[35] = biological target: Man(a1-3)[Man(a1-6)]Man(b1-4)GlcNAc(b1-4)GlcNAc
Method in brief: as §1

[36] = biological target: Man(a1-3)[Man(a1-6)]Man(b1-4)GlcNAc(b1-4)[Fuc(a1-6)]GlcNAc
Method in brief: as §1

Man(b1-4)GlcNAc = biological target: Man(b1-4)GlcNAc
Method in brief: as §1

[37] = biological target: Neu5Ac(a2-3)Gal(b1-3)GlcNAc(b1-2)Man
Method in brief: as §1

[38] = biological target: Neu5Ac(a2-3)Gal(b1-3)GlcNAc(b1-3)Gal(b1-4)GlcNAc
Method in brief: as §1

[39] = biological target: Neu5Ac(a2-3)Gal(b1-3)GlcNAc(b1-3)GalNAc
Method in brief: as §1

[40] = biological target: Neu5Ac(a2-3)Gal(b1-3)GlcNAc6S
Method in brief: as §1

[41] = biological target: Neu5Ac(a2-3)Gal(b1-4)GlcNAc
Method in brief: as §1

[42] = biological target: Neu5Ac(a2-3)Gal(b1-4)GlcNAc(b1-3)Gal(b1-4)GlcNAc(b1-3)Gal(b1-4)GlcNAc
Method in brief: as §1

[43] = biological target: Neu5Ac(a2-3)Gal(b1-4)[Fuc(a1-3)]GlcNAc(b1-3)Gal
Method in brief: as §1

[44] = biological target: Neu5Ac(a2-3)Gal6S(b1-4)[Fuc(a1-3)]GlcNAc
Method in brief: as §1

[45] = biological target: Neu5Ac(a2-6)Gal(b1-3)GlcNAc(b1-3)[Gal(b1-4)GlcNAc(b1-6)]Gal(b1-4)Glc
Method in brief: as §1

[46] = biological target: Neu5Ac(a2-6)Gal(b1-4)GlcNAc(b1-2)Man(a1-6)[Man(a1-3)]Man(b1-4)GlcNAc(b1-4)GlcNAc
Method in brief: as §1

[47] = biological target: Neu5Ac(a2-8)Neu5Ac(a2-8)Neu5Ac
Method in brief: as §1

[48] = biological target: Neu5Ac(b2-6)Gal(b1-4)GlcNAc
Method in brief: as §1

[49] = biological target: Neu5Gc(a2-8)Neu5Gc(a2-3)Gal(b1-4)GlcNAc(b1-3)Gal(b1-4)GlcNAc
Method in brief: as §1

B1: NPA (Narcissus pseudonarcissus), C0HM45 (protein)
chain: DNILYSGETLSPGEFLNNGRYVFIMQEDCNLVLYDVDKPIWATNTGGLDRRCHLSMQSDGNLVVYSPRNNPIWASNTGGENGNYVCVLQKDRNVVIYGTARWATGTNIH
glycan array binding signal (z-score) [1]: -0.124 | glycan array binding signal (z-score) [2]: -0.142 | glycan array binding signal (z-score) [3]: -0.152 | glycan array binding signal (z-score) [4]: -0.132 | glycan array binding signal (z-score) [5]: -0.131 | glycan array binding signal (z-score) (Gal(a1-3)Gal(b1-3)GlcNAc): -0.133 | glycan array binding signal (z-score) [6]: 2.1 | glycan array binding signal (z-score) [7]: -0.056 | glycan array binding signal (z-score) (Gal(a1-6)Glc): -0.147 | glycan array binding signal (z-score) [8]: -0.135 | glycan array binding signal (z-score) [9]: -0.148 | glycan array binding signal (z-score) [10]: -0.144 | glycan array binding signal (z-score) [11]: -0.051 | glycan array binding signal (z-score) [12]: 0.602 | glycan array binding signal (z-score) [13]: -0.143 | glycan array binding signal (z-score) [14]: 1.71 | glycan array binding signal (z-score) [15]: 3.12 | glycan array binding signal (z-score) [16]: -0.141 | glycan array binding signal (z-score) [17]: 0.034 | glycan array binding signal (z-score) [18]: -0.104 | glycan array binding signal (z-score) [19]: -0.144 | glycan array binding signal (z-score) [20]: -0.201 | glycan array binding signal (z-score) [21]: -0.141 | glycan array binding signal (z-score) (GalNAc(b1-3)GalNAc): -0.153 | glycan array binding signal (z-score) (GalNAc(b1-4)Gal(b1-4)Glc): -0.129 | glycan array binding signal (z-score) [22]: -0.139 | glycan array binding signal (z-score) (Glc(b1-4)Glc): -0.152 | glycan array binding signal (z-score) (GlcA(b1-3)Gal): -0.148 | glycan array binding signal (z-score) [23]: -0.152 | glycan array binding signal (z-score) [24]: -0.076 | glycan array binding signal (z-score) [25]: -0.147 | glycan array binding signal (z-score) [26]: -0.122 | glycan array binding signal (z-score) [27]: -0.146 | glycan array binding signal (z-score) [28]: 0.268 | glycan array binding signal (z-score) [29]: 0.144 | glycan array binding signal (z-score) [30]: 2.38 | glycan array binding signal (z-score) [31]: 1.83 | glycan array binding signal (z-score) (Man(a1-3)[Man(a1-6)]Man): 5.21 | glycan array binding signal (z-score) [32]: 5.6 | glycan array binding signal (z-score) [33]: 2.47 | glycan array binding signal (z-score) [34]: 5.37 | glycan array binding signal (z-score) [35]: 10.1 | glycan array binding signal (z-score) [36]: 5.34 | glycan array binding signal (z-score) (Man(b1-4)GlcNAc): -0.151 | glycan array binding signal (z-score) [37]: -0.122 | glycan array binding signal (z-score) [38]: -0.153 | glycan array binding signal (z-score) [39]: -0.14 | glycan array binding signal (z-score) [40]: -0.124 | glycan array binding signal (z-score) [41]: -0.154 | glycan array binding signal (z-score) [42]: -0.151 | glycan array binding signal (z-score) [43]: -0.162 | glycan array binding signal (z-score) [44]: -0.158 | glycan array binding signal (z-score) [45]: -0.144 | glycan array binding signal (z-score) [46]: 3.41 | glycan array binding signal (z-score) [47]: -0.156 | glycan array binding signal (z-score) [48]: -0.154 | glycan array binding signal (z-score) [49]: -0.146
